# Results published in PubChem BioAssay (EPA / NIEHS).
# Activity calls are given as the source filed them. Rule for the calls: active = hit-call score of the fitted dose curve at least 0.9, where 1 is the maximum; inactive = score below 0.9.
# Assay: APR_HepG2_MitoMembPot_72hr: Apredica 72-hour HepG2 Assay for Mitochondrial Membrane Potential (AID 2282917)
# Details: imaging, actives raise or lower the signal
# Method: APR_HepG2_72hr is a cell-based, multiplexed-readout assay that uses HepG2, a human liver cell line, with measurements taken at 72 hours after chemical dosing in a 384-well plate.APR_HepG2_MitoMembPot_72hr is one of 10 assay component(s) measured or calculated from the APR_HepG2_72hr assay. It is designed to make measurements of dye binding, a form of membrane potential reporter, as detected with fluorescence intensity signals by HCS Fluorescent Imaging technology.Data from the assay component APR_HepG2_MitoMembPot_72hr was analyzed into 1 assay endpoint. This assay endpoint, APR_HepG2_MitoMembPot_72hr, was analyzed with bidirectional fitting relative to DMSO as the negative control and baseline of activity. Using a type of membrane potential reporter, gain or loss-of-signal activity can be used to understand changes in the signaling. Furthermore, this assay endpoint can be referred to as a primary readout, because this assay has produced multiple assay endpoints where this one serves a signaling function. To generalize the intended target to other relatable targets, this assay endpoint is annotated to the cell morphology intended target family, where the subfamily is organelle conformation.
# Cells were treated with dimethyl sulfoxide (DMSO) as a solvent control at a final concentration of 0.5% v/v or with compounds in DMSO with a resulting final DMSO concentration of 0.5% v/v. Compound treatment was done at concentrations of 0.39, 0.78, 1.56, 3.12, 6.24, 12.5, 25, 50, 100, and 200 uM in duplicate on each plate. Cells were treated with compounds for 1, 24, or 72 hr. Carbonyl […] m-chloro-phenylhydrazone (CCCP) and taxol were used as positive controls for mitochondrial function and cytoskeletal stability, respectively; DMSO served as the negative control for this experiment. Cells were fixed by the direct addition of 50 uL formaldehyde in Hank's Balanced Salt Solution (HBSS) to a final concentration of 3.7%. After incubation in the fixation medium for 30 min at room temperature (293-298 K), cells were rinsed twice with HBSS and treated with cell permeabilization buffer (16 uL of 0.5% Triton X-100) for 10 min at room temperature (293-298 K) before labeling. For mitochondrial membrane potential and mitochondrial measurements, pre-fixed cells were incubated with 50 uL of MitoTracker Red CMXRos (Invitrogen) at a concentration of 250 nM for 30 min before fixation. In the remaining cases, post-fixed cells were labeled by incubation with a multiplexed mixture of primary antibodies in HBSS for 60 min at room temperature (293-298 K) to detect immunoreactivity of c-Jun (1:500), phospho-histone H3 (1:100), phospho-histone H2A.x (1:200), p53 (1:400), alpha-tubulin (1:200) and Hoechst 33342 (2 ug/mL). Cells were labeled for multiplexed imaging on two separate plates: a) Hoechst 33342, MitoTracker Red, phospho-histone H3, and alpha-tubulin, and b) Hoechst 33342, phospho-histone H2A.x, and c-Jun. A final rinse with HBSS (50 uL) was performed before analysis. The primary and secondary antibodies for the proteins were phospho-histone H3 (rabbit anti-phospho-histone H3 and FITC-donkey anti-rabbit IgG), phospho-histone H2A.x (mouse anti-phospho-histone H2A.x and FITC-donkey anti-mouse IgG), c-Jun (rabbit anti-phospho-c-Jun and Cy3-donkey anti-rabbit IgG), p53 (sheep anti-p53 and Cy5-donkey anti-sheep IgG), alpha-tubulin (mouse anti-alpha-tubulin and Cy5-donkey anti-mouse IgG). These antibodies are available as the CellCiphr HepG2 assay kit (Millipore).Digital images of each well were captured using a Cellomics ArrayScan VTI (Thermo Scientific Cellomics) (0.8 NA objective, 0.63x optical coupler, and XF-93 filter set) at 20x magnification. The images were acquired using the autofocus feature of the ArrayScan instrument, which entails the following steps. First, the camera focuses on channel 1 (Hoechst 33342), where nuclei are identified. Second, a Z offset of 1 um is used for capturing mitochondria (MitoTracker Red). […]
Compound,outcome,AC50
O=P(Oc1ccccc1)(Oc1ccccc1)Oc1ccccc1,inactive,
CCCCCCCc1ccc(O)cc1,inactive,
O=P1(N(CCCl)CCCl)NCCCO1 (stereo not given),inactive,
CCC1(c2ccccc2)C(=O)N=C(O)NC1=O (stereo not given),inactive,
Cc1cccc(N)c1,inactive,
CSC(C)(C)C=NO,inactive,
CCOP(=S)(Oc1ccc([N+](=O)[O-])cc1)c1ccccc1 (stereo not given),inactive,
CCCCc1ccccc1,inactive,
ClC1=C(Cl)C2(Cl)C3C(Cl)C(Cl)CC3C1(Cl)C2(Cl)Cl (stereo not given),,27.1 µM (active)
OCC1CO1 (stereo not given),inactive,
CC(C)(C)c1ccc(O)cc1,inactive,
Cc1ccc([N+](=O)[O-])cc1C,inactive,
CCNc1nc(Cl)nc(NC(C)(C)C)n1,inactive,
c1ccc(OP(Oc2ccccc2)Oc2ccccc2)cc1,inactive,
Nc1ccc(Cl)cc1,inactive,
Cc1ccc(N)cc1N,inactive,
Nc1ccc2ccccc2c1,inactive,
ClC(Cl)(Cl)c1ccccc1,inactive,
[N-]=[N+]=[N-],inactive,
CCCCN(CCCC)N=O,inactive,

Compound,outcome,AC50
O=C(O)C(Cl)Cl,inactive,
Cc1ccc(O)cc1C,inactive,
c1nc[nH]n1,inactive,
CC(Cc1ccc(OCC(=O)O)cc1)NCC(O)c1csc(C(F)(F)F)n1 (stereo not given),inactive,
CCCCN(CCCC)SN(C)C(=O)Oc1cccc2c1OC(C)(C)C2,inactive,
Nc1cc2c3c(c1)C(c1ccccc1)=N[C@@H](NC(=O)c1cccnc1)C(=O)N3CC2,inactive,
CCOS(=O)(=O)OCC,inactive,
CCOc1ccc(C(C)(C)COCc2cccc(Oc3ccccc3)c2)cc1,inactive,
CN(C)C(=O)Cl,inactive,
CC(Cl)(Cl)C(=O)O,inactive,
O=[N+]([O-])c1ccccc1,inactive,
CCCN(CCC)c1c([N+](=O)[O-])cc(C(C)C)cc1[N+](=O)[O-],,46.9 µM (active)
CCOP(=S)(OCC)SCSCC,inactive,
COCCOCCO,inactive,
c1ccc2c(c1)Nc1ccccc1S2,,123 µM (active)
ClC(Cl)c1ccccc1,inactive,
CC(C)(C)OOC(C)(C)C,inactive,
CCN(CC)c1ccccc1,inactive,
CCOC(=O)c1ccccc1C(=O)OCC,inactive,
O=[N+]([O-])c1ccc(Cl)c(Cl)c1,inactive,
